# Laboratory results reported in ChEMBL document CHEMBL3988442, “University of Dundee, Small-Polar-MMV Screening Library” (2021).
# What was measured:
# [1] = biological target: T1, Aspartate--tRNA(Asp/Asn) ligase (Mycobacterium tuberculosis (strain ATCC 25618 / H37Rv)) (UniProt P9WFW3); experiment: Assay for Asp RNA synthetase-1 from Mycobacterium tuberculosis; format: functional; parameters: scale not given: direction of the effect not stated beside the values; settings: 30 µM; note: in the data most compounds retested in dose-response had high values
# T1 sequence (whole entry): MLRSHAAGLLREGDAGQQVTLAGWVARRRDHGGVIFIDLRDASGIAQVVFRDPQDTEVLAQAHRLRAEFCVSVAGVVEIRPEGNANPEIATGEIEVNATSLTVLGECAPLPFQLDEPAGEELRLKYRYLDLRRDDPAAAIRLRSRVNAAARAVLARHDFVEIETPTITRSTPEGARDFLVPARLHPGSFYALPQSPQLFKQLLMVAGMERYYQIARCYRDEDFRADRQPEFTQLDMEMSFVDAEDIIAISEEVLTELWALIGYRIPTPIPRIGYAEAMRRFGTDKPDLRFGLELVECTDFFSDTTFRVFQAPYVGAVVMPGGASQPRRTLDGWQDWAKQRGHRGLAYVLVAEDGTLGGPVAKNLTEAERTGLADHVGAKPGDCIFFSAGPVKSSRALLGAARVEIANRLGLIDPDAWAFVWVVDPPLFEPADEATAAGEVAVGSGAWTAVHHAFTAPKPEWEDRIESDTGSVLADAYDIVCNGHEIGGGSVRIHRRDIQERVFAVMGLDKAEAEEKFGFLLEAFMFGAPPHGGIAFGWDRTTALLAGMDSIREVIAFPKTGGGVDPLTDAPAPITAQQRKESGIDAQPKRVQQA
# [2] = biological target: Shiga toxin 2 (Escherichia coli O157:H7) (UniProt P09385+P09386); experiment: E. coli 0.157:H7 Shiga Toxin SOP - stx2 screening assay; format: functional; parameters: scale not given: direction of the effect not stated beside the values; settings: 30 µM
Compound,Percent Effect [1],Percent Effect [2]
CC(C)S(=O)(=O)N1CCC(c2cc3n(n2)[C@@H](C(F)(F)F)C[C@@H](C)N3)C1 (some centres not stated),-2.54%,-27.2%
Cc1nc(CCCNC(=O)C2CC(=O)N(C(C)(C)C)C2)sc1C (configuration not stated),-1.3%,-11.5%
CCN(CC1CCOC1)C(=O)Nc1ccc(N2CCCC2)nc1 (configuration not stated),0.3%,1.73%
Cc1cccc(CN2CCc3nnc(CO)n3CC2)n1,0.728%,-10.4%
c1ccc(CN2CCOCC3(CCN(C4CCOCC4)C3)C2)cc1 (configuration not stated),6.57%,12.2%
Cc1cc(=O)n(CC(=O)NCCC(C)C)c(-c2cccc(Cl)c2)n1,12.2%,-9.6%
Cc1noc(C)c1CN(C)C(=O)NC1CCN(c2ncccn2)CC1,0.9%,9.61%
CC(C)CN1CCCC2(CCN(C(=O)c3cnccn3)C2)C1 (configuration not stated),1.03%,-7.5%
COc1ccc(OC)c(C2CCN(Cc3nc(C)n4ccccc34)C2)c1 (configuration not stated),-1.14%,10.1%
Cc1nnc(NCC2(c3ccccc3)CC2)c(C#N)c1C,1.73%,15.4%
CCO[C@@H]1CO[C@@]2(CCCN(S(=O)(=O)c3cccnc3)C2)C1,9.04%,-20%
COc1cccc(OCC2CCCN(C3CCN(C(C)=O)CC3)C2)c1 (configuration not stated),4.72%,-0.97%
CNC(=O)N1CC[C@@H]2CN(Cc3cccnc3)S(=O)(=O)[C@@H]2CC1,1.91%,-0.136%
Cn1cc(NC(=O)N2CCC(c3ccccc3)CC2)ccc1=O,55%,21.8%
Cc1ccc(C(=O)N2CCc3c(CNS(C)(=O)=O)cncc3C2)o1,9.11%,-21%
Cc1cc(S(=O)(=O)N2CCC(S(C)(=O)=O)CC2)ccc1F,1.15%,-4.34%
Cc1ccccc1-n1ncc(C(=O)N2CCCC2c2cnn(C)c2)c1C (configuration not stated),0.583%,10.1%
N#CCCCS(=O)(=O)N1CCCC1CC(=O)c1cccs1 (configuration not stated),0.747%,12%
CC(C)CCC(=O)NC(C)c1nnc2n1CCCCC2 (configuration not stated),1.76%,-17.4%
Cc1cccn2c(=O)cc(OC(=O)c3ccccc3)nc12,-3.21%,-13.3%
O=C(c1ccc(=O)[nH]n1)N1CC(c2nc(Cc3ccccc3)no2)C1,-0.546%,-7.29%
CN(C)C[C@H]1OC[C@@H]2CCN(S(=O)(=O)c3cccs3)C[C@@H]21,-0.29%,-8.75%
CN(C(=O)CCNC(=O)NC1CCCCC1)c1ccccc1,-1.38%,4.9%
Cc1nn2c(N3CCC(O)CC3)cc(-c3ccccc3)nc2c1C,1.19%,7.56%
CC(NC(=O)NCCCn1cccn1)c1ccc2c(c1)NC(=O)CO2 (configuration not stated),-5.91%,-20.8%
Cc1cnn(CC2CCCN2C(=O)c2cc(C)no2)c1 (configuration not stated),-4.16%,16.5%

Compound,Percent Effect [1],Percent Effect [2]
COc1ccc(-c2noc(C(=O)NCCN3CCCCC3)n2)cc1OC,-1.25%,-77.4%
Cc1ccc(N2CC[C@H](OCC3CC3)[C@@H]2Cc2cnn(C)c2)nn1,2.69%,-6.34%
NC(=O)c1cccc(CC2CCN(C(=O)CCCN3CCOCC3)C2)c1 (configuration not stated),6.21%,-6.5%
CCc1noc(C(C)N2CCC(N3CCCC3)CC2)n1 (configuration not stated),-8.83%,-5.16%
Cc1cc(C)n(Cc2ccc(C(=O)NCCN3CCOCC3)cc2)n1,-4.18%,6.83%
CC1CCN(S(=O)(=O)c2cccn(CC(=O)NC3CCCC3)c2=O)CC1,-2.16%,1.09%
CS(=O)(=O)NC1CCCN(C(=O)NCc2cc[nH]n2)C1 (configuration not stated),-0.0288%,2.05%
Cc1ccc(NC2CCN(C(=O)COCC(F)(F)F)CC2)nn1,-0.48%,-13.9%
Cc1cc(N2CCCC2c2cnccn2)ncn1 (configuration not stated),0.908%,9.94%
O=c1[nH]c2c(c(=O)n1C1CCCCC1)CCC2Nc1ccccc1 (configuration not stated),3.05%,1.28%
CCn1cc(NC(=O)NCC(C)O)cn1 (configuration not stated),-3.08%,3.43%
CCN1CCN(C(=O)c2nc(C)n(-c3ccccc3Cl)n2)CC1,-3.15%,0.607%
CCNC(=O)Nc1ccc2c(ccn2CC(=O)N(CC)CC)c1,-3.17%,30.4%
CCN(CC)C(=O)CCn1ncc2c(Cl)cccc21,-1.07%,-23.7%
Cn1ccc(C(=O)NCc2ccc(N3CCCC3)nc2)cc1=O,0.0735%,-33.5%
c1cnn(CC2CCCN2Cc2nc(-c3ccoc3)no2)c1 (configuration not stated),0.0441%,-0.74%
Cc1nc(C)n(C2CCCN(C(=O)c3ccc(NC4CC4)nc3)C2)n1 (configuration not stated),-1.66%,-7.5%
Cc1cc(NC(=O)NCCc2ccsc2)n(C)n1,-9.16%,-21.1%
CCn1c(C)nnc1CN(C)C1CCN(Cc2cnc(C)cn2)C1 (configuration not stated),2.78%,-19%
COc1ccc(OC)c(NC(=O)NCC(O)c2ccc(F)c(F)c2)c1 (configuration not stated),4.09%,-0.389%
CCn1cnnc1CNC(=O)N(C)Cc1ccc(F)c(F)c1,-2.12%,18.2%
Cc1ccc(C(=O)N2CCN(CCc3cccs3)CC2)c(=O)[nH]1,-1.83%,-29.5%
COc1cccc(CN2CCN(C(=O)CN3CCOCC3)CC2)n1,-3.48%,-2.5%
O=C(NCCOc1ncc(Cl)cc1Cl)c1ccncc1,5.64%,-19.5%
CC[C@@H]1N(Cc2ccsc2)CCC[C@]12CCC(=O)N2C,-1.82%,5.09%
O=C(c1ccncc1F)N1CCc2ncnc(-c3ccncc3)c2CC1,3.59%,-0.901%

Compound,Percent Effect [1],Percent Effect [2]
COc1ncc(CN2CC[C@@](C)(O)[C@H](Oc3cccc(F)c3)C2)cn1,6.63%,13%
CC(C)(C)n1ncc2c1NC(=O)CC2c1ccsc1 (configuration not stated),2.57%,-10.8%
O=C(c1nc(-c2ccc3cc[nH]c3c2)no1)N1CCCC1,-0.958%,-77.4%
Cc1cc(C)n(CC2CCCN2CCCS(=O)(=O)N(C)C)n1 (configuration not stated),2.38%,0.632%
Clc1ccccc1C1(c2ccnc(-c3ccncc3)n2)CCNCC1,0.832%,-43.2%
Cc1cc(C)n(C2CCCN(C(=O)c3c(C)c(C)n[nH]c3=O)C2)n1 (configuration not stated),-2.4%,2.19%
COC(=O)CCc1c(C)nc2cc(O)nn2c1C,-3.67%,-37.6%
Cc1cnn(CCC(=O)N2CCCN(c3ncccc3C#N)CC2)c1,-6.54%,-34.1%
CN(C)C(C)(C)CNC(=O)C(C)(C)c1ccccc1F,-0.279%,13.2%
CN(Cc1ccc(F)cc1)CC1(O)CCN(C(=O)c2cccn2C)C1 (configuration not stated),-4.54%,-9.28%
Cc1nc(N2CCN(C(=O)C3CC3)CC2)c2c(n1)c(C)nn2C,-2.18%,-35.4%
Cn1cccc1CN1CCC2(CCCN(C(=O)Cc3cccnc3)C2)C1 (configuration not stated),4.47%,-14.5%
CCc1nc(CN(CC(N)=O)C(C)C)cs1,0.799%,-3.84%
Cc1nc(N2CCN(C(=O)C(C)(C)C)CC2)cc(-n2cnc(C)c2C)n1,0.832%,-43.6%
c1ccc(-c2nc(CN3CCCC(Cn4cncn4)C3)co2)cc1 (configuration not stated),0.247%,-67.5%
CCN1CCN(c2ccc(CNC(=O)c3c(C)noc3C)cn2)CC1,-3.84%,-40.9%
CN1CCN(c2ncccc2CNc2ncccc2C#N)CC1,3.68%,2.01%
Cc1cnn(C2CCCN(C(=O)C3=NN(C)C(=O)CC3)C2)c1 (configuration not stated),3.95%,3.74%
O=C(Cc1ccc2c(c1)CCO2)N1CCCCC1Cn1cccn1 (configuration not stated),-2.75%,-6.84%
O=C(c1ccsc1)N1CC(C(=O)N2CCOCC2)C2(CCOCC2)C1 (configuration not stated),-3.83%,-2.66%
CCC(O)CNC(=O)c1coc(COc2ccc3sc(C)nc3c2)n1 (configuration not stated),5.32%,-27.2%
CCOc1ccccc1-c1noc(CN2CC(n3cccn3)C2)n1,0.259%,34.8%
CCc1nc(CN2CCCC(NCc3ncc(C(C)(C)C)o3)C2)no1 (configuration not stated),5.85%,2.13%
COCc1nc(C(=O)N2CCCCC2Cn2cccn2)cs1 (configuration not stated),1.01%,16.6%
O=C(NCCc1ccn(-c2ccccc2)n1)N1CCC1,1.53%,-11.7%
CCn1cnnc1C1CCN(C(=O)c2cc3c(s2)CCC3)CC1,-5.31%,-11.1%

Compound,Percent Effect [1],Percent Effect [2]
COc1c(C2CCCN2C(=O)c2cccc(C(N)=O)c2)c(C)nn1C (configuration not stated),0.375%,18%
Cc1n[nH]cc1C(=O)N1CCCC(n2nnc3cc(F)ccc32)C1 (configuration not stated),-7.43%,-9.56%
CC(NC(=O)NCCn1ccnc1)c1ccc2c(c1)NC(=O)CO2 (configuration not stated),0.942%,5.67%
O=C1NCc2ccc(NC(=O)C3CCCN3c3nccs3)cc21 (configuration not stated),0.522%,-17.5%
COC1CCN(C(=O)CCc2c(C)nc3ccnn3c2C)CC1,-6.77%,21%
CCc1cc(C(=O)N2CCC(Nc3ccc(C)nn3)CC2)sc1C,-2.1%,-27.9%
CCN(CC)C(=O)Cn1ccc2cc(NC(=O)C3CCCO3)ccc21 (configuration not stated),-4.41%,-1.75%
CNC(=O)CN1CCCC12CCN(C(=O)c1ccc(F)cc1)CC2,-5.42%,-14.4%
CCCc1ncc(C(=O)N2CCOC(c3nc(C)n[nH]3)C2)s1 (configuration not stated),0.888%,2.31%
COc1ccnc(N2CCN(C(=O)CN3CCCC3=O)CC2)n1,-1.88%,13.5%
Cc1nc(CN2CCOC(CNc3cccnn3)C2)cs1 (configuration not stated),-1.08%,-2.07%
Cc1ccc(CN2CCCC3(COCCN(Cc4c[nH]nn4)C3)C2)o1 (configuration not stated),4.69%,-4.03%
O=C(NCCCN1CCCCC1)c1ccc(-n2ccc3ccccc32)s1,5.58%,-90%
Cc1cc(C)c2cc(CNCC3CCCO3)c3nn(C)c(=O)n3c2c1 (configuration not stated),1.03%,3.55%
COC(=O)c1cccc(NC(=O)CN2CCN(S(C)(=O)=O)CC2)c1,1.93%,10.4%
Fc1cccc(-c2nc(CN3CCOC(Cn4cccn4)C3)co2)c1 (configuration not stated),2.49%,24.3%
CC(C)Nc1nc(N2CCOCC2)nc2c1CN(CC(=O)N(C)C)CC2,12.1%,-23.6%
O=C(C1CCCCC1)N1CCC2(CCCN2CC2CC2)CC1,2.39%,-6.44%
CSCC(C)(O)CNC(=O)c1ccc(Br)cc1F (configuration not stated),3.26%,13.2%
CCC(=O)N1CCC(c2nnc(Cn3cccn3)n2C2CC2)CC1,-6.07%,-3.53%
CC(Cn1ccnc1)NC(=O)N1CCN(Cc2cccnc2)CC1 (configuration not stated),0.189%,6.15%
Cc1ccccc1S(=O)(=O)NC(=O)CSc1ccc2c(c1)OCCO2,-0.334%,-0.0455%
Fc1cccc(-c2nc(CN3CCCCC3Cn3cncn3)co2)c1 (configuration not stated),0.0286%,14.4%
